Compounds with a hit are over-represented: about 2.6% of the library has one in this group of screens.
A3A deaminase: blocks human APOBEC3A ssDNA deamination. P31941. recombinant A3A, FAM/TAMRA ssDNA deamination fluorescence. inhibition, % at 20 µM. 0.41% of 330,000 active. AID 493011;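 active means at least 40% inhibition at 20 µM here, with at most 30% in a related deaminase screen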;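 further: plate controls were A3A with DMSO for no effect and wells lacking A3A enzyme for full effect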
Target sequence (P31941 whole entry, looked up): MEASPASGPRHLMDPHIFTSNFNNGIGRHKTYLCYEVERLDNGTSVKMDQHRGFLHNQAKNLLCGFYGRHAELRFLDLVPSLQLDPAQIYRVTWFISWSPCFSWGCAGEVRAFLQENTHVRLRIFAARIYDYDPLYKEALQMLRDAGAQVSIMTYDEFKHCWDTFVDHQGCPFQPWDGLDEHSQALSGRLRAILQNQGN
eIF4H FP inh: inhibitors of RNA binding by human eIF4H. Q15056. eIF4H fluorescence polarization binding assay. inhibition, % at 35 µM. 0.94% of 290,000 active. AID 2012;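 further: calls also rest on retests at 20 µM and on dose response follow-up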
PABP1 MLLE inh: inhibitors of microRNA-mediated deadenylation, human PABP1 MLLE binding | P11940 | GST-MLLE / FITC-PAM2 fluorescence polarization | inhibition, % at 20 µM | 0.36% of 360,000 active | AID 588489; in the data active means inhibition above about 35%, passing the limit was not always enough;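 further: plate controls were DMSO wells with GST-MLLE for no effect and wells lacking GST-MLLE protein for full effect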
PABP FP inh: PABP-poly(A) binding inhibition; PABP-poly(A) RNA binding, fluorescence polarization; calls only at 35 µM; 1% of 290,000 active; AID 2014;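 further: calls also rest on retests at 20 µM and on dose response follow-up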
A3G deaminase: APOBEC3G (human) deaminase inhibition; 0.28% of 330,000 active; recombinant A3G, ssDNA deamination FAM/TAMRA fluorescence; inhibition, % at 20 µM; AID 493012; Q9HC16;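 active means inhibition of at least 40% at 20 µM, with no more than 30% in the related APOBEC3A deaminase screen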;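 further: plate controls were DMSO wells with A3G for no effect and wells lacking A3G enzyme for full effect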
PHOSPHO1 block: PHOSPHO1 (human) inhibition; Q8TCT1; recombinant PHOSPHO1, absorbance phosphatase assay; inhibition, % at 13.3 µM; 1.1% of 290,000 active; AID 1565; in the data active means inhibition above about 60%
Target sequence (Q8TCT1 whole entry, looked up): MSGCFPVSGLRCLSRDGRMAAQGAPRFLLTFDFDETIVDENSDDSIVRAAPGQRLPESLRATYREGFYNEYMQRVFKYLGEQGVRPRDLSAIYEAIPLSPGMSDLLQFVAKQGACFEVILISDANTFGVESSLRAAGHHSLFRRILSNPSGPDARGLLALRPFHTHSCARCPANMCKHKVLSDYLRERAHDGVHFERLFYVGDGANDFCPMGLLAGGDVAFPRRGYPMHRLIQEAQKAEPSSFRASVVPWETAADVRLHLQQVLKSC
Numbers without * were called inactive; i = inactive; ? = inconclusive; · = not tested or not shown; + = active, no number. Unless noted, how the calls were made is not given here.

SMILES	A3A deaminase	eIF4H FP inh	PABP1 MLLE inh	PABP FP inh	A3G deaminase	PHOSPHO1 block
Cc1ccc(/C=c2\sc3nc(-c4ccco4)nn3c2=O)o1	97	90*	8	+	80	19
Cc1cccc(N2CCN(C(=O)Cn3sc4nc(C)cc(C)c4c3=O)CC2C)c1 (stereo unspecified)	-4	1	18	i	53*	15
COc1ccc(/C=N\NC(=O)CNC(=O)C(c2ccccc2)c2ccccc2)cc1[N+](=O)[O-]	-3	-8	-3	i	-10	10
CCCCn1c(SCN2C(=O)c3ccccc3C2=O)nc2cc(S(N)(=O)=O)ccc21	·	2	-98	i	·	90*
Cc1ccc(N(C(C)C(=O)Nc2ccc(S(=O)(=O)N3CCOCC3)cc2)S(C)(=O)=O)cc1 (stereo unspecified)	-2	?	9	+	-4	-24
CC1C2C(C)N(C)C(=O)N(C)C2N(C)C(=O)N1C (stereo unspecified)	0	32	53*	i	1	-34
CCOc1ccc(N2C(=O)C(Cl)=C(Nc3ccccc3O)C2=O)cc1	-9	11*	-5	i	-9	55
NNC(=O)c1oc2nc(-c3cccs3)cc(-c3ccco3)c2c1N	-1	?	-52	+	-2	36
COc1ccc(C(=O)NCc2nnc(SCC(=O)NCc3ccco3)o2)cc1	-4	-6	-1	i	-4	19
CCc1nnc(NC(=O)CSc2nnc(CNC(=O)c3cc(OC)c(OC)c(OC)c3)o2)s1	-10	6	13	i	-5	6
Cc1ccc(Cl)cc1NC(=S)N1CCC(c2ccccc2)C1 (stereo unspecified)	-2	5	-108	i	-7	15
S=C(Nc1cccc2ccccc12)N1CCN(c2ncccn2)CC1	-5	-12	-64	i	11	88*
CCOC(=O)CN1N=C(c2ccc(Cl)cc2)CCC1=O	-2	44	-9	i	-1	-3
CCOc1ccccc1NC(=O)NC1(C(=O)NCc2cccnc2)CCCCC1	0	-1	0	i	-3	14
COc1cccc(NC(=O)CSC(N)=O)c1	-6	5	38*	i	-5	19
O=C(N/N=C/c1ccc([N+](=O)[O-])o1)C(=O)Nc1ccc(C(=O)O)cc1	11	83*	5	+	-3	-1
Cc1cc(C)nc(Nc2nc(=O)c3ccccc3s2)n1	2	7	38*	i	1	4
COCCn1nnnc1C(c1cccs1)N1CCN(c2cc(C)ccc2C)CC1 (stereo unspecified)	-5	0	-8	i	-6	-23
CCOc1cc(C#N)ccc1OCC(=O)N1CCN(C(=O)c2cccs2)CC1	-1	·	1	·	-10	·
Cc1ccc2c(c1)Oc1ccc(NC(=O)CCl)cc1C(=O)N2	1	-4	2	i	-3	-20
Nc1c(C(=O)NCc2cccnc2)sc(=S)n1-c1ccccc1	1	-4	33	i	38	96*
CCCCCC(=O)NNC(=S)NC(=O)c1ccc([N+](=O)[O-])cc1	0	62	39*	i	12	48
O=C(/C=C/c1ccccc1)NC(N1CCOCC1)C(Cl)(Cl)Cl (stereo unspecified)	-2	2	9	i	-4	45
CCn1c2c(c(C)cc1=O)C(=O)CC(C)(C)C2	-1	1	2	i	-5	7
COCCNS(=O)(=O)c1ccc2c(c1)oc(=O)c1cc(S(=O)(=O)NCCOC)ccc12	-16	-1	·	+	-1	12
SMILES	A3A deaminase	eIF4H FP inh	PABP1 MLLE inh	PABP FP inh	A3G deaminase	PHOSPHO1 block
COc1cccc(Nc2nc(-c3sc(C)nc3C)cs2)c1	-3	-6	-2	i	-2	-8
Cc1c(Cl)c(C(=O)NNC(=S)Nc2ccccc2)nn1C	3	6	-26	i	-1	66*
Cc1cccc(NC(=O)c2sc3nc4c(c(-c5cccs5)c3c2N)CN(C)CC4)c1	-11	110*	-12	+	-6	-21
COc1ccc(S(=O)(=O)N2CCOC2CNC(=O)C(=O)NCCCN2CCOCC2)cc1C (stereo unspecified)	-1	9	11	i	-4	34
Cc1ccc(/C=N/n2c(-c3cccnc3)n[nH]c2=S)o1	-2	6	-29	i	39	-100
O=c1[nH]cnc2scc(-c3ccc(-c4ccccc4)cc3)c12	·	59	-7	+	·	12
CCOc1ccc(S(=O)(=O)NCC2(N3CCCCC3)CCCCC2)cc1	-2	·	0	·	-12	·
COc1ccc(NC(=O)CSCC(=O)NC2(C)CCS(=O)(=O)C2)cc1 (stereo unspecified)	-2	-4	-8	i	-5	32
Cc1cc(C)c(NC(=O)C2CCCN2CCOC(=O)c2cccc([N+](=O)[O-])c2)c(C)c1 (stereo unspecified)	-3	+	10	+	4	-6
Cc1nn(-c2ccc(Cl)cc2)c(=O)c2ccccc12	-3	-2	7	i	-6	29
O=C(O)CCC(=O)N1N=C(c2ccco2)CC1c1cccs1 (stereo unspecified)	-3	76*	13	+	-5	-5
CN(C)c1ccc(NC(=O)Nc2cccc(Cl)c2)cc1	-3	-2	2	i	-2	93*
CC(=Nc1ccc(O)cc1)c1sc2ccccc2c1O	-1	?	-32	i	-2	38
CCOC(=O)c1c(NC(C)=O)sc2c1CCN(Cc1ccccc1)C2	-7	-7	7	i	-13	20
Cc1n[nH]c(=O)c2c(NC(=O)CSc3c(Cl)cccc3Cl)oc(C)c12	-5	·	43*	·	-11	·
CC(=O)Nc1ccc(SCCN2CC[C@@H](C(C)(C)C)CCC2=O)cc1	0	·	41*	·	-4	·
Cc1ccc(Cl)cc1N1CCN(C(=O)CN(c2ccccc2)S(=O)(=O)N(C)C)CC1	15	62*	7	i	1	-4
Brc1ccc(-c2csc(/N=C/N3CCCC3)n2)cc1	-2	+	11	+	-4	-7
COCCN1CCC(CNCc2c(C(=O)N3CCCCC3)nc3c(C)cccn23)C1 (stereo unspecified)	-3	62*	9	+	-10	20
COc1cccc2c(=O)c3c([nH]c12)OC(C)(C)C3	0	·	3	·	-1	·
CC(=O)c1cccc(NC(=O)c2ccc(NC(=O)CC3SC(N4CCCCC4)=NC3=O)cc2)c1 (stereo unspecified)	6	2	-18	i	-4	43
Nc1ccc2nc(SCc3ccccc3F)sc2c1	-2	5	26	i	-8	-16
Cc1ccc(OCC(=O)N/N=C/c2ccc([N+](=O)[O-])o2)cc1	-5	23	3	i	-6	44
COc1ccc(C(=O)N2CCN(C)C(=O)[C@@H]2C)cc1OC1CCN(C(C)C)CC1	-1	58	6	i	-2	33
